Some test systems named below: HCT-15 colon; HT29 colon; SNB-75 CNS; SNB-19 CNS; U251 CNS; PC-3 prostate; SK-MEL-5 melanoma; UACC-62 melanoma; LOX IMVI melanoma; SK-MEL-28 melanoma; SK-MEL-2 melanoma; SN12C renal; UO-31 renal; TK-10 renal; ACHN renal; A498 renal; CAKI-1 renal; MOLT-4 leukemia; CCRF-CEM leukemia.
What all share (test): NCI-60 one-dose screen, 48 h (100 = growth as untreated, 0 = no growth, -100 = all killed)
Holding throughout (conditions): 10 µM unless noted

Molecules are shown by their SMILES. Compounds without any hit were thinned out: in the full panel of roughly 83,000, 20% have a hit.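 In brief: 96-well plates, 48 h treatment, single concentration, percent growth endpoint.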 Values without a mark were called inactive. The source made the active and inactive calls. The calls were made as follows: active = growth percent below 10; inactive = the rest.

`O=Cc1ncc(-c2ccc(C(F)(F)F)cc2)c(NC2CCCCCC2)n1`: the growth in the experiment with HCT-15 colon was -79% [100 µM] (active); in the experiment on HT29 colon it was -80.8% [100 µM] (active); in the experiment with SNB-75 CNS, -15.7% [100 µM] (active); in the experiment with SNB-19 CNS it was -47.6% [100 µM] (active); with U251 CNS it was -98.2% [100 µM] (active); in the experiment on PC-3 prostate, -81.7% [100 µM] (active). For the same molecule, the growth was 5.66% [100 µM] (active) in the experiment on SK-MEL-5 melanoma; -90.1% [100 µM] (active) with UACC-62 melanoma; -73.4% [100 µM] (active) with LOX IMVI melanoma; -71.4% [100 µM] (active) in the experiment on SK-MEL-28 melanoma; -79.8% [100 µM] (active) in the experiment with SK-MEL-2 melanoma; -87.4% [100 µM] (active) with SN12C renal. Besides, the growth is -90.8% [100 µM] (active) with UO-31 renal, -94.9% [100 µM] (active) in the experiment on TK-10 renal, -99.5% [100 µM] (active) with ACHN renal and -73.1% [100 µM] (active) in the experiment with A498 renal.
Consider `COC(=O)[C@H](Cc1cn(C)cn1)NC(=O)[C@H](C)NC(=O)Nc1cc(C(F)(F)F)cc(C(F)(F)F)c1`, for which the growth with HCT-15 colon is 37.7% [100 µM]; in the experiment on HT29 colon, -67.5% [100 µM] (active); in the experiment on SNB-75 CNS, -78.3% [100 µM] (active); in the experiment with SNB-19 CNS it was -82.5% [100 µM] (active); in the experiment with U251 CNS it was -93.8% [100 µM] (active); in the experiment with PC-3 prostate it was -83.7% [100 µM] (active). In addition, the growth in the experiment on SK-MEL-5 melanoma was -95.4% [100 µM] (active); with UACC-62 melanoma it was -93% [100 µM] (active); in the experiment on LOX IMVI melanoma, -81% [100 µM] (active); in the experiment with SK-MEL-28 melanoma, -94.4% [100 µM] (active); in the experiment on SK-MEL-2 melanoma, -90.1% [100 µM] (active); with SN12C renal, -82.4% [100 µM] (active). The growth was -92.7% [100 µM] (active) in the experiment with UO-31 renal; -96.4% [100 µM] (active) with TK-10 renal; -90% [100 µM] (active) in the experiment on ACHN renal; 73.1% [100 µM] in the experiment with CAKI-1 renal; -88.4% [100 µM] (active) with A498 renal; -27.4% [100 µM] (active) in the experiment on MOLT-4 leukemia.
In the case of `CC(C)OP(=O)(OC(C)C)c1ncc(-c2ccc(C(F)(F)F)cc2)c(NC2CCCCCC2)n1`, the growth with HCT-15 colon was -7.06% [33.3 µM] (active); in the experiment on HT29 colon, -68.3% [33.3 µM] (active); in the experiment on SNB-75 CNS, -18.6% [33.3 µM] (active); with SNB-19 CNS it was -27.9% [33.3 µM] (active); in the experiment with U251 CNS it was -87.4% [33.3 µM] (active); with PC-3 prostate, -68% [33.3 µM] (active). Also, the growth in the experiment with SK-MEL-5 melanoma is -87.2% [33.3 µM] (active); in the experiment on UACC-62 melanoma, -64.8% [33.3 µM] (active); in the experiment with LOX IMVI melanoma, -63.3% [33.3 µM] (active); with SK-MEL-28 melanoma, -74.5% [33.3 µM] (active); with SK-MEL-2 melanoma, -85.1% [33.3 µM] (active); with SN12C renal, -72.9% [33.3 µM] (active). The growth in the experiment on UO-31 renal is -91.5% [33.3 µM] (active); in the experiment with TK-10 renal, 1.08% [33.3 µM] (active); in the experiment with ACHN renal, -1.03% [33.3 µM] (active); with CAKI-1 renal, -29.4% [33.3 µM] (active); in the experiment with A498 renal it was -94% [33.3 µM] (active); in the experiment on MOLT-4 leukemia, -46.2% [33.3 µM] (active).
Take `O=c1sc2ncnc3ncn1c32`: the growth in the experiment on HCT-15 colon is 78%; with HT29 colon it was 56.2%; in the experiment on SNB-75 CNS, 46.1%; in the experiment on SNB-19 CNS, 97.4%; in the experiment with U251 CNS, 87.4%; in the experiment on PC-3 prostate, 75.8%. The growth in the experiment with SK-MEL-5 melanoma is 89.3%; in the experiment with UACC-62 melanoma it was 56.8%; in the experiment on LOX IMVI melanoma, 12.7%; in the experiment with SK-MEL-28 melanoma it was 99.6%; with SK-MEL-2 melanoma it was 81.9%; in the experiment on SN12C renal, 85%. The growth with UO-31 renal is 52.6%; with TK-10 renal, 26.9%; in the experiment with ACHN renal, 80.3%; with CAKI-1 renal, 43.1%; in the experiment with A498 renal, 101%; in the experiment on CCRF-CEM leukemia it was 54.8%. In addition, in the experiment on MOLT-4 leukemia, the growth is 35.9%.
`CNc1nc(NC2CCCC2)nc(Sc2ccc(OC)cc2)n1`: the growth was 24.8% [100 µM] in the experiment with HCT-15 colon; 3.05% [100 µM] (active) in the experiment on HT29 colon; 48.9% [100 µM] with SNB-75 CNS; 40.4% [100 µM] in the experiment with SNB-19 CNS; 25.8% [100 µM] in the experiment on U251 CNS; -7.58% [100 µM] (active) in the experiment with PC-3 prostate. Besides, the growth with SK-MEL-5 melanoma was 11.6% [100 µM]; in the experiment on UACC-62 melanoma, 25.1% [100 µM]; in the experiment on LOX IMVI melanoma, 22.4% [100 µM]; with SK-MEL-28 melanoma it was 46.4% [100 µM]; in the experiment with SK-MEL-2 melanoma, 9.28% [100 µM] (active); in the experiment with SN12C renal, 28.5% [100 µM]. Moreover, the growth is 12.8% [100 µM] in the experiment with UO-31 renal, 42.1% [100 µM] with TK-10 renal, 21% [100 µM] with ACHN renal and 10.1% [100 µM] in the experiment on A498 renal.
Consider `CCCCN1c2nc3ccccc3cc2Sc2cc3ccccc3nc21`, for which the growth with HCT-15 colon is 94.9%; with HT29 colon it was 95.2%; with SNB-75 CNS it was 107%; with SNB-19 CNS, 107%; with U251 CNS, 109%; in the experiment on PC-3 prostate, 78.6%. In addition, the growth in the experiment on SK-MEL-5 melanoma is 82.1%; in the experiment with UACC-62 melanoma, 91.7%; in the experiment on LOX IMVI melanoma, 103%; in the experiment with SK-MEL-28 melanoma, 116%; in the experiment with SK-MEL-2 melanoma, 61.9%; in the experiment with SN12C renal, 102%. Moreover, the growth was 22% with UO-31 renal; 108% with TK-10 renal; 107% with ACHN renal; 460% with CAKI-1 renal; 116% with A498 renal; 89.2% in the experiment with CCRF-CEM leukemia. Also, the growth with MOLT-4 leukemia was 103%.
On to `CCn1cnc(C[C@H](NC(=O)[C@H](CCCCNC(=O)Nc2cc(C(F)(F)F)cc(C(F)(F)F)c2)NC(=O)Nc2cc(C(F)(F)F)cc(C(F)(F)F)c2)C(=O)OC)c1`, for which the growth with HCT-15 colon was 48.1% [100 µM]; in the experiment with HT29 colon, -99.4% [100 µM] (active); in the experiment on SNB-75 CNS, -36.4% [100 µM] (active); in the experiment with SNB-19 CNS it was -36.5% [100 µM] (active); in the experiment on U251 CNS, -100% [100 µM] (active); in the experiment with PC-3 prostate, -38.5% [100 µM] (active). Also, the growth in the experiment with SK-MEL-5 melanoma is -100% [100 µM] (active); in the experiment on UACC-62 melanoma, -88.3% [100 µM] (active); with LOX IMVI melanoma, -100% [100 µM] (active); in the experiment on SK-MEL-28 melanoma it was -99.5% [100 µM] (active); in the experiment on SK-MEL-2 melanoma, -100% [100 µM] (active); in the experiment with SN12C renal it was -6.45% [100 µM] (active). Besides, the growth with UO-31 renal is 49.4% [100 µM]; in the experiment on TK-10 renal, -36.5% [100 µM] (active); with ACHN renal, -40.4% [100 µM] (active); with CAKI-1 renal, 68.4% [100 µM]; in the experiment with A498 renal it was -52.4% [100 µM] (active); with MOLT-4 leukemia, -33.8% [100 µM] (active).
On to `NC(=O)c1cc(Cl)ccc1NC(=O)c1ccccc1-c1ccccc1`, for which the growth is 27.9% in the experiment with HCT-15 colon; 9.11% (active) with HT29 colon; -5.88% (active) with SNB-75 CNS; 31.9% in the experiment with SNB-19 CNS; 21.4% in the experiment on U251 CNS; 23.5% in the experiment with PC-3 prostate. Moreover, the growth in the experiment with SK-MEL-5 melanoma is 26.4%; with UACC-62 melanoma, 18.6%; in the experiment on LOX IMVI melanoma, 28.9%; in the experiment on SK-MEL-28 melanoma, 41.5%; in the experiment on SK-MEL-2 melanoma, -12.2% (active); with SN12C renal, 51.9%. The growth was 30.7% in the experiment with UO-31 renal; 41.6% in the experiment on TK-10 renal; 34.9% with ACHN renal; 27.5% in the experiment with A498 renal; 7.4% (active) with CCRF-CEM leukemia; 13.3% with MOLT-4 leukemia.

These data come from PubChem BioAssay (NCI).
